Measured values published in PubChem BioAssay (NCI).
Compounds without any hit were thinned out: in the full panel of roughly 83,000, 20% have a hit.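 Growth was measured after 48 h exposure to one concentration of compound in 96-well plates. Values under 10 count as active.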 Activity calls are given as the source filed them.

What was measured:
Assay in all cases: NCI-60 one-dose screen, 48 h (100 = growth as untreated, 0 = no growth, -100 = all killed)
Details in all cases: 10 µM unless noted
HCT-15 colon = tested on: HCT-15 colon
HT29 colon = tested on: HT29 colon
SNB-75 CNS = tested on: SNB-75 CNS
SNB-19 CNS = tested on: SNB-19 CNS
U251 CNS = tested on: U251 CNS
PC-3 prostate = tested on: PC-3 prostate
SK-MEL-5 melanoma = tested on: SK-MEL-5 melanoma
UACC-62 melanoma = tested on: UACC-62 melanoma
LOX IMVI melanoma = tested on: LOX IMVI melanoma
SK-MEL-28 melanoma = tested on: SK-MEL-28 melanoma

Measured: growth

Cc1nn(-c2ccccc2)c(Cl)c1/C=C/C(=O)c1ccc(F)cc1
inactive: HCT-15 colon 73.9% | HT29 colon 91.1% | SNB-75 CNS 97.9% | SNB-19 CNS 87% | U251 CNS 75.9% | PC-3 prostate 78.7% | SK-MEL-5 melanoma 91.7% | UACC-62 melanoma 65.2% | LOX IMVI melanoma 76.5% | SK-MEL-28 melanoma 105%

O=C(NCCNc1nccc(-c2c(-c3cccc(F)c3)nc3sccn23)n1)c1ccc(Cl)cc1
inactive: HCT-15 colon 40.1% | HT29 colon 35.2% | SNB-75 CNS 63.5% | SNB-19 CNS 71.9% | U251 CNS 66.1% | PC-3 prostate 72.5% | SK-MEL-5 melanoma 33.6% | UACC-62 melanoma 14.7% | LOX IMVI melanoma 43.4% | SK-MEL-28 melanoma 64.9%

O=C(CCN1CCCC1)Nc1ccc2c(Nc3ccc(Br)cc3)c3ccccc3nc2c1
active: HCT-15 colon -73.9% | HT29 colon 1.67% | SNB-19 CNS -0.557% | U251 CNS -51% | PC-3 prostate 4.09% | LOX IMVI melanoma -92.4% | SK-MEL-28 melanoma -28.6%
inactive: SNB-75 CNS 37.3% | SK-MEL-5 melanoma 31.7% | UACC-62 melanoma 77.8%

COc1ccc(-c2cnc3c(-c4cccc5ncccc45)cnn3c2)cc1
active: SNB-75 CNS -13.1% | SNB-19 CNS 5.29%
inactive: HCT-15 colon 71.6% | HT29 colon 43.5% | U251 CNS 16.3% | PC-3 prostate 50.6% | SK-MEL-5 melanoma 22.3% | UACC-62 melanoma 54.2% | LOX IMVI melanoma 72.4% | SK-MEL-28 melanoma 58.1%

Clc1ccc(-c2ccc(CNCC3CCNCC3)o2)c(-c2ccccc2)c1
active: HCT-15 colon -76.3% | HT29 colon -78.6% | SNB-75 CNS -90.8% | SNB-19 CNS -68.1% | U251 CNS -88.8% | PC-3 prostate -81.8% | SK-MEL-5 melanoma -99.1% | UACC-62 melanoma -90.8% | LOX IMVI melanoma -86.7% | SK-MEL-28 melanoma -90%

O=C1Nc2ccccc2/C1=C\c1c(-c2ccccc2)nc2ccccn12
inactive: HCT-15 colon 29.3% | HT29 colon 21.8% | SNB-75 CNS 38.5% | SNB-19 CNS 55.8% | U251 CNS 62.9% | PC-3 prostate 49.9% | SK-MEL-5 melanoma 17.3% | UACC-62 melanoma 33.4% | LOX IMVI melanoma 37.1% | SK-MEL-28 melanoma 58.6%

CCOC(=O)C1=C(CCl)NC(=O)NC1c1ccc2c(c1)OCO2 (stereo not given)
active: HCT-15 colon 3.53% | HT29 colon 6.92% | SK-MEL-5 melanoma 9.17%
inactive: SNB-75 CNS 77.6% | SNB-19 CNS 64.4% | U251 CNS 18.5% | PC-3 prostate 53.9% | UACC-62 melanoma 31.4% | LOX IMVI melanoma 21% | SK-MEL-28 melanoma 45.6%

CCC(=O)Oc1ccc(/C(=C(\C)c2ccccc2)c2ccc(OCCN3CCCCC3)cc2)cc1
inactive: HCT-15 colon 58.6% | SNB-75 CNS 96.5% | SNB-19 CNS 85% | U251 CNS 68.4% | PC-3 prostate 72.8% | SK-MEL-5 melanoma 82.5% | UACC-62 melanoma 88.5% | LOX IMVI melanoma 81% | SK-MEL-28 melanoma 71.2%
active: HT29 colon 8.78%

COc1ccc(CCn2cncc2-c2c[nH]c3ccccc23)cc1
inactive: HCT-15 colon 93.1% | HT29 colon 82.9% | SNB-75 CNS 44.4% | SNB-19 CNS 91.4% | U251 CNS 95.7% | PC-3 prostate 80.7% | SK-MEL-5 melanoma 88.2% | UACC-62 melanoma 81.6% | LOX IMVI melanoma 88.3% | SK-MEL-28 melanoma 101%

CC[C@]12C=CCN3CC[C@@]4(c5cc(NC(=O)CCC(=O)O[C@H]6CC[C@H]7[C@@H]8CCC9=CC(=O)CC[C@@H]9[C@H]8CC[C@]67C)c(OC)cc5N(C)[C@H]4[C@@](O)(C(=O)OC)[C@@H]1OC(C)=O)[C@@H]32
inactive: HCT-15 colon 62.2% | HT29 colon 62.8% | SNB-75 CNS 68.6% | SNB-19 CNS 85% | U251 CNS 74.1% | PC-3 prostate 53.6% | SK-MEL-5 melanoma 43.8% | UACC-62 melanoma 64.1% | LOX IMVI melanoma 84.7% | SK-MEL-28 melanoma 91.7%

Cc1nnc2c(Cc3ccccc3)nc3ccccc3n12
inactive: HCT-15 colon 106% | HT29 colon 105% | SNB-75 CNS 78.1% | SNB-19 CNS 103% | U251 CNS 101% | PC-3 prostate 104% | SK-MEL-5 melanoma 97.6% | UACC-62 melanoma 100% | LOX IMVI melanoma 92.4% | SK-MEL-28 melanoma 103%

O=C(Nc1cccc(C2=NCCN2)c1)c1ccc(-c2ccc(C(=O)Nc3cccc(C4=NCCN4)c3)cc2)cc1
inactive: HCT-15 colon 82.6% | HT29 colon 84.5% | SNB-75 CNS 82% | SNB-19 CNS 87% | U251 CNS 86.3% | PC-3 prostate 97.7% | SK-MEL-5 melanoma 36.9% | UACC-62 melanoma 68.1% | LOX IMVI melanoma 97.9% | SK-MEL-28 melanoma 46.3%

Cc1ccc(NC(C(=O)c2ccccc2)c2ccccc2)cc1 (stereo not given)
inactive: HCT-15 colon 86.4% | HT29 colon 46.9% | SNB-75 CNS 66.3% | SNB-19 CNS 47.9% | U251 CNS 29.7% | PC-3 prostate 37.6% | SK-MEL-5 melanoma 22.1% | UACC-62 melanoma 39.1% | LOX IMVI melanoma 50.5% | SK-MEL-28 melanoma 52.8%

CCCCCCCC(=O)OCC/C=C/C1OC1C1OC(=O)/C=C\C=C\C(=O)N(C(C)=O)C(=O)/C=C(/C)CCC2OC2C1OC(=O)NC(C)=O (stereo not given)
inactive: HCT-15 colon 84.1% | HT29 colon 50.8% | SNB-75 CNS 79.3% | SNB-19 CNS 179% | U251 CNS 69.8% | PC-3 prostate 84.5% | SK-MEL-5 melanoma 67.5% | UACC-62 melanoma 68% | LOX IMVI melanoma 54% | SK-MEL-28 melanoma 87.1%

COc1cc(/C=N/O)nc(-c2ccccn2)c1
active: SK-MEL-5 melanoma -22.1% | UACC-62 melanoma 4.54% | LOX IMVI melanoma 3.54%
inactive: HCT-15 colon 26.7% | HT29 colon 32.6% | SNB-75 CNS 43% | SNB-19 CNS 23.1% | U251 CNS 21.3% | PC-3 prostate 49.5% | SK-MEL-28 melanoma 18.2%
